# Bioassay records: PubChem, National Center for Advancing Translational Sciences (NCATS)
# AmpC no deterg: qHTS Inhibitors of AmpC Beta-Lactamase (assay without detergent) | P00811 | AmpC nitrocefin hydrolysis, absorbance 480 nm, 0.0001% Triton | Potency, µM (top dose mostly 57.1 µM), hits mostly inhibitors | 330,000 tested, 0.52% active | AID 485341, 2010; note: nearly all actives have a fitted effect of over 20% in size
# Target sequence (P00811 whole entry, looked up): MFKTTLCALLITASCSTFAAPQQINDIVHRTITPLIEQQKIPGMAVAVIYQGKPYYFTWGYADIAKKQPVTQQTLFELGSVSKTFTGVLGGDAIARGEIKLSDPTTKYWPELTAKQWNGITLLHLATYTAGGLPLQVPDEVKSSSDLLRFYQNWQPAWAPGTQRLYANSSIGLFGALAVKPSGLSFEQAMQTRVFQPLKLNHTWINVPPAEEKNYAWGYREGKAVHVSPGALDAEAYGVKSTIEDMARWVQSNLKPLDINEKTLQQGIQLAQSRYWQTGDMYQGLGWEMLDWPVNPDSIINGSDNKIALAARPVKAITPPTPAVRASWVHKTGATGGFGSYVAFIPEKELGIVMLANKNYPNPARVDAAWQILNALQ
#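 AmpC (5.3 nM in the dispensed reagent) in 20 mM phosphate pH 7.0 with 0.01% (detergent screen) or 0.0001% Triton X-100 was preincubated with compounds for 15 min at room temperature. Nitrocefin was then added from an 800 uM solution, and hydrolysis was followed at 480 nm.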
# Sm TGR inh: qHTS Assay for the Inhibitors of Schistosoma Mansoni Peroxiredoxins; purified TGR, DTNB reduction, TNB absorbance 405 nm; Potency, µM (series often up to 114 µM), hits mostly inhibitors; 360,000 tested, 3% active; note: nearly all actives have a fitted effect of over 60% in size
#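 TGR 20 nM + NADPH 100 uM (dispensed conc.), cpd preinc 15 min RT; start with NADPH (500 uM addition) then DTNB (15 mM addition). Kinetic TNB absorbance, 405 nm filter. Four-parameter Hill fit across titration.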
# AmpC inh detg: qHTS Inhibitors of AmpC Beta-Lactamase (assay with detergent). 370,000 tested, 0.041% active. AmpC hydrolysis of nitrocefin, absorbance 480 nm, 0.01% Triton. P00811. Potency, µM (series often up to 114 µM), actives largely listed as inhibitors; note: nearly all actives have a fitted effect of over 25% in size
#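 AmpC (5.3 nM in the dispensed reagent) in 20 mM phosphate pH 7.0 with 0.01% (detergent screen) or 0.0001% Triton X-100 was preincubated with compounds for 15 min at room temperature. Nitrocefin was then added from an 800 uM solution, and hydrolysis was followed at 480 nm.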
# RE007 growth inh: qHTS Assay for Inhibitors of the HIV-1 protein Vpr; S. pombe RE007 Vpr strain, BacTiter-Glo ATP luminescence, 24 h; Potency, µM (doses to about 92.2 µM), usual class: inhibitors; 360,000 tested, 0.21% active; active = well fitted falling curve with a large enough effect; inconclusive = small, poorly fitted or top-dose-only effect; inactive = no such curve, though single readings can be large or run the other way; note: nearly all actives have a fitted effect of over 50% in size
#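 Fission yeast RE007 carrying one integrated HIV-1 vpr copy, seeded at OD 0.01 in PMG+AL medium with 23 nL pinned compound. Grown 24 h at 30 degrees; viability read by BacTiter-Glo luminescence after 5 min.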
# AMA1 RON2 block: qHTS for Inhibitors of AMA1-RON; Towards Development of Antimalarial Drug Lead: Primary Screen; Plasmodium falciparum AMA1 (3D7) - RON2 peptide interaction; AlphaScreen AMA1-biotinylated RON2 peptide binding; Potency, µM (highest dose often 58.2 µM), most hits filed as inhibitors; 360,000 tested, 0.2% active; AID 720542, 2013; note: nearly all actives have a fitted effect of over 45% in size
#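 AMA1 (3D7) with his tag at 25 nM final met compounds first, then biotinylated RON2 peptide at 25 nM; detection used donor plus acceptor beads, 10 µg/mL apiece, read by AlphaScreen after 30 min at room temperature.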
# Hits are given with their value; 0 = inactive; ? = inconclusive; - = no result shown; [ ] = another dose, or the depositor's remark. An excerpt weighted towards active compounds, which were near 3.2% of everything screened. Unless noted, calls come from the whole dose curve; as a rule, active = well fitted curve in the direction sought with a large enough effect; inconclusive = small, poorly fitted or top-dose-only effect, or another doubt; inactive = no such curve, though single readings can be large; an effect the other way counts as inactive or inconclusive.
SMILES,AmpC no deterg,Sm TGR inh,AmpC inh detg,RE007 growth inh,AMA1 RON2 block
CCOC(=O)C1=C(C)OC(=Cc2ccccc2)C1=O,-,-,-,0,0
COc1ccc(C(=O)CCN2CCN(c3ccccc3F)CC2)cc1,0[2.29 µM],0.79µM,0,11µM,0
COc1ccc(Cl)cc1NC(=O)CSc1nnc(C)n2c1cc1occc12,-,0,0,-,-
Cc1ccc(-n2nc(C)c3c(C(=O)Nc4ccc(Br)c(C)c4)cc(C)nc32)cc1,-,0,0,-,-
CC(/C=N/n1cnnc1)=C\c1ccco1,0,35.5µM,?,0,0
CCOC(=O)c1cccc(NC(=O)[C@H](CSCc2ccccc2)N2Cc3ccccc3C2=O)c1,-,0,0,-,-
COc1cccc(C(=O)NC(=S)Nc2cccnc2)c1,0,56µM,0,0,0
O=C(Nc1ccc2oc(-c3cccnc3)nc2c1)c1ccc(-c2cccc(Cl)c2)o1,-,35.5µM,0,-,-
O=C(CSc1ccc(-c2ccco2)nn1)NC1CCCC1,0,18µM,0,0,0
NNC(=O)CN1CCCc2ccccc21,0[11.4 µM],0,0,0,0
Cc1ccc(S(=O)(=O)CC(=O)Nc2nc3c(C)cccc3s2)cc1,-,0,0,-,-
CCOP(=O)(Cc1ccccc1)OCC,0,0,0,0,0
COc1ccc(-c2nc3scc(CCNC(=O)c4cc(OC)cc(OC)c4)n3n2)cc1,-,0,0,-,-
CCCC(=O)c1cc(CP(=O)(OCC)OCC)oc1C,0,28µM,0,0,0
Cc1ccc(-c2nc(S(=O)(=O)c3ccc(C)cc3)c(N3CCOCC3)o2)cc1,0,3.55µM,0,0,0
C#CCSc1nncn1C(=O)/C=C/c1ccccc1,0,70.8µM,0,0,0
C#CCOCCOCCOCCNc1nc(N2CCN(C(=O)[C@H](Cc3ccc(O)cc3)n3cc(CCO)nn3)CC2)nc(N2CCN(C(=O)[C@H](Cc3ccc(O)cc3)n3cc(CCO)nn3)CC2)n1,0,40µM,0,-,-
CCN(Cc1ccccc1)C(=O)Cn1cc2c(n1)CCCC2,4.5µM,0,0,0,0
COc1ccc(/C=C2\SC(=O)NC2=S)cc1OC,0,18µM,0,0,0
Cc1ccc(S(=O)(=O)ON2C(=O)c3ccccc3C2=O)c(C)c1,0,1.4µM,79µM,0,0
Cc1[nH]c2ccccc2c1CC#N,0,0,0,0,0
O=C(c1ccc(Br)cc1)c1cc2ccc(O)cc2oc1=O,0,35µM,0,0,0
N#CC1(NC(=O)CN2C(=O)c3ccccc3C2=O)CCCCC1,0,0,0,0,0
COCCCN(C(=O)c1cc(Cl)nc2ccccc12)c1c(N)n(Cc2ccccc2)c(=O)[nH]c1=O,0,0,0,0,0
Cn1nc([N+](=O)[O-])c(C(C#N)c2nc3ccccc3n2C)c(Cl)c1=O (stereo not given),0,32µM,?,0,0
SMILES,AmpC no deterg,Sm TGR inh,AmpC inh detg,RE007 growth inh,AMA1 RON2 block
COc1cccc(-c2cn3c(n2)sc2cc(C(=O)NCc4cccs4)ccc23)c1,-,0,0,-,-
COC(=O)CC1Oc2ccc(F)cc2-n2cc(-c3ccc(C)cc3)nc21 (stereo not given),-,0,0,-,-
O=C(c1ccc(Cl)cc1)N1CCN(CCc2ccncc2)CC1,-,0,0,-,-
CN(CC(=O)Nc1ccc(F)cc1)C(=O)c1cc(-c2ccco2)nc2ccccc12,0,11µM,0,0,0
Cc1ccc(NP(=O)(c2ccccc2)c2nc3ccccc3s2)cc1 (stereo not given),0,16µM,0,0,0
Cc1ccccc1-c1noc(-c2ccccc2C(=O)NCc2ccco2)n1,0,13µM,0,0,0
Cc1cc(O)c(C(c2ccc(F)cc2)N2CCN(c3ccccc3)CC2)c(=O)n1Cc1ccco1 (stereo not given),-,10µM,0,-,-
CCS(=O)(=O)C1=NN2C(=N)/C(=C\c3ccc(OC(=O)c4ccco4)cc3)C(=O)N=C2S1,0,35µM,0,0,0
Cc1cccc(C(=O)NCCc2csc(C)n2)c1,3.5µM,0,0,0,0
COc1ccc(CCN2C(=O)CN(C3CCCCCC3)C(=O)C2c2ccc(OC(C)C)c(OC)c2)cc1OC (stereo not given),-,0,0,-,-
COc1ccc(C(NC(=O)c2cccnc2)c2cc(Cl)c3cccnc3c2O)cc1OC (stereo not given),0,0,0,0,0
COc1cc(OC)cc(C(=O)NCCc2csc(-c3cccc(C)c3)n2)c1,-,0,0,-,-
CCC1=NN2C(=N)/C(=C\c3cccn3-c3ccc(C)c(C)c3)C(=O)N=C2S1,0,0,?,0,0
CCOc1ccc(N2Cc3ccccc3C2)cc1,0,56µM,?,0,0
CC(C)NC(NC(=O)Cc1ccccc1)C(Cl)(Cl)Cl (stereo not given),0,0,0,0,0
O=C(Cn1c(=O)ccc2cc(S(=O)(=O)N3CCCC3)ccc21)Nc1ccc(Cl)cc1,-,0,0,-,-
Cc1ccc2nc(Cl)c3cc(C(=O)NCCCN(C)Cc4ccccc4)sc3c2c1,-,0,0,-,-
COc1cccc(OCC(O)CN2CCN(c3ccc(F)cc3)CC2)c1 (stereo not given),0,0,0,0,0
CCOc1ccccc1N/C(=C(/C(Cl)=C(Cl)Cl)[N+](=O)[O-])n1cncn1,0,6.3µM,0,0,?
CC(C)c1ccc(NC(=O)CSc2nc(=O)[nH]c3c2CCCC3)cc1,35µM,0,0,0,0
CCOCCCN(Cc1ccco1)S(=O)(=O)c1cc2c(cc1Cl)NC(=O)CO2,-,18µM,0,-,-
O=C(c1ccc(F)cc1)C(CN1CCOCC1)c1ccccc1 (stereo not given),0,0,0,?,0
Cc1ccc(CCNC(=O)CCCn2c(=O)c3cccn3c3ccc(F)cc32)cc1,-,0,0,-,-
O=C(C1=C(O)C(=O)N(c2ncccn2)C1c1ccc(Cl)c(Cl)c1)c1ccco1 (stereo not given),0,?,0,0,0
CC(C)CCN(C)C1CCN(S(=O)(=O)c2ccc(F)cc2)CC1,10µM,0,0,0,0
SMILES,AmpC no deterg,Sm TGR inh,AmpC inh detg,RE007 growth inh,AMA1 RON2 block
O=C(CCN1CCN(c2ccccc2F)CC1)c1ccc(Br)cc1,0,0,0,32µM,0
S=C(NCc1cccnc1)Nc1cccc(Cl)c1,0,32µM,0,0,0
COC(=O)c1c(C)oc(C)c1S(=O)(=O)NC(C)(C)C,0,25µM,0,0,0
COc1ccc(-n2c3c(cc(-c4nc(-c5ccc(C)cc5)cs4)c2=O)C(=O)CC(C)(C)C3)cc1,-,0,0,-,-
CCCCCn1c(=N)c(S(=O)(=O)c2ccc(C)cc2)cc2c(=O)n3cc(C)ccc3nc21,-,0,0,-,-
CC(C)C1Oc2ccccc2N(CC(=O)N(Cc2ccncc2)Cc2ccco2)C1=O (stereo not given),0,32µM,0,0,0
